Source: PubChem BioAssay (NCI)
Compounds without any hit were thinned out: in the full panel of roughly 79,000, 15% have a hit. A number with no mark means an inactive call. No stated cut-off is given here; in the data, active means growth inhibition above about 70%; inactive means the rest.

Test: NCI Yeast Anticancer Drug Screen. Data for the rad50 strain (AID 155);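 further: 0% = growth of vehicle-only cultures of the same strain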
Conditions: S. cerevisiae rad50 strain growth inhibition; at 50.0 µM; stronger effect = higher value
Method in brief: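 A DNA repair-deficient yeast mutant serves as the test organism; compound-induced growth inhibition is calculated against vehicle-treated cells.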

Compound	growth inhibition [%]
COc1ccc2c(ccc[n+]2C)c1	19.6
NC(=O)c1cc2c3ccccc3ccn2c1-c1ccccc1	35.8
O=C(CC(CC(=O)c1ccccc1)c1ccccn1)c1ccccc1	-16.6
Cn1c(=O)[nH]c2ccccc2c1=O	-1
C=COC(=O)C(C)(C)C	8.3
CN1CCN(C(=S)S)CC1	0.3
CC(=O)c1cccs1	-9.65
C/C(=N\Nc1ccc([N+](=O)[O-])cc1[N+](=O)[O-])c1ccc(Br)cc1	-8.7
CCC12OC(COc3ccccc3)CN1CCN2c1ccccc1 (stereo unspecified)	-12.2
CC1(C)OC(=O)CC1=O	4.6
CCOC(=O)c1ccc(NC(=O)Nc2nccs2)cc1	-2.95
NC(=O)N1CCOCC1	15.2
C[n+]1c(/C=C\C=C\N2CCCCC2)sc2ccccc21	28.7
NC(CCl)=NCC12CC3CC(CC(C3)C1)C2	52
C=C(OC(C)=O)c1ccccc1	6.45
CCC(=O)C1C(=O)c2ccccc2C1=O	20.9
COc1ccc(/C=N/NC(=O)COCC(=O)N/N=C/c2ccc(OC)cc2)cc1	-34.6
CC(c1ccccc1)N(C)C (stereo unspecified)	12.7
NC(=S)c1c(N)n(C2OC(CO)C(O)C2O)c2ncnc(N)c12 (stereo unspecified)	7.2
C1CCc2onc(-c3noc4c3CCCCC4)c2CC1	-9.45
COC(=O)c1ccccc1C(=O)c1c(C)cc(C)cc1C	13.8
